Screens as filed in PubChem.
BAZ2B block: blocks human BAZ2B; Potency, µM (series often up to 114 µM), most hits filed as inhibitors; Q9UIF8; 360,000 tested, 4.4% active; AlphaScreen BAZ2B-H3K14Ac peptide displacement; also: nearly all actives have a fitted effect of over 60% in size
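Complex of BAZ2B and biotin-H3K14Ac (50 nM apiece) forms over 30 min at RT, then faces library compounds up to 110 uM for another 30 min; AlphaScreen beads added, 20 min dark incubation, luminescence read.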
Sfp inh: Sfp phosphopantetheinyl transferase inhibition | Biochemical Sfp PPTase activity, qHTS | 310,000 tested, 3.5% active | AID 1490 | Potency, µM, most hits filed as inhibitors;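 also: the enzyme is Sfp with the accession as filed and its product quenches rhodamine fluorescence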
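Buffer: 50 mM Hepes-Na pH 7.6, 10 mM MgCl2, 0.01% Nonidet P-40, 0.01% BSA. Enzyme 15 nM, pre-exposed to compound 15 min; substrates then added and fluorescence change tracked over 30 min.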
HP1b chromo inh: inhibitors of HP1-beta chromodomain binding to methylated histone tails | 390,000 tested, 0.56% active | AlphaScreen HP1-beta / biotin-H3K9me3 peptide binding | Potency, µM (highest dose often 114 µM), hits mostly inhibitors | AID 540317 | P83916; also: nearly all actives have a fitted effect of over 70% in size
Target sequence (P83916 whole entry, looked up): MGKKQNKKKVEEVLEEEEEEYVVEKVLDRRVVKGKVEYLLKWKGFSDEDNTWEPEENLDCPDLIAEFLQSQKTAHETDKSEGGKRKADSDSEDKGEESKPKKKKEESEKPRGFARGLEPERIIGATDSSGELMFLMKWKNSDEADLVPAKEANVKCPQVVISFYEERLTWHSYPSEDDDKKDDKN
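HP1-beta protein (50 nM final) preincubated 30 min at room temperature with biotinylated H3(1-18)K9me3 peptide (50 nM) in PBS pH 7.4, 0.01% Tween-20, then compound added for 30 min. AlphaScreen streptavidin donor/nickel chelate acceptor beads (10 ug/mL final), 30 min dark, luminescence read.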
PLK1 PBD block: PLK1 (human) polo-box domain binding inhibition; AID 720504; P53350; 360,000 tested, 2.8% active; Plk1 PBD binding of FITC phosphopeptide, fluorescence polarization; Potency, µM, hits mostly inhibitors; also: series mostly up to about 57 µM; nearly all actives have a fitted effect of over 65% in size
JMJD2A Tudor: JMJD2A Tudor domain (human) inhibition. AlphaScreen JMJD2A-Tudor / H3K4me3 peptide binding. AID 504339. Potency, µM (highest dose often 114 µM), hits mostly inhibitors. O75164. 390,000 tested, 4.4% active; also: nearly all actives have a fitted effect of over 50% in size
G9a block: G9a (human) methyltransferase inhibition; Potency, µM (titrated, usually from 102 µM), actives largely listed as inhibitors; 350,000 tested, 8.8% active; G9a H3K9 monomethylation, AlphaScreen, 2 h; also: nearly all actives have a fitted effect of over 75% in size
Target sequence (Q96KQ7 913-1193 limits assumed): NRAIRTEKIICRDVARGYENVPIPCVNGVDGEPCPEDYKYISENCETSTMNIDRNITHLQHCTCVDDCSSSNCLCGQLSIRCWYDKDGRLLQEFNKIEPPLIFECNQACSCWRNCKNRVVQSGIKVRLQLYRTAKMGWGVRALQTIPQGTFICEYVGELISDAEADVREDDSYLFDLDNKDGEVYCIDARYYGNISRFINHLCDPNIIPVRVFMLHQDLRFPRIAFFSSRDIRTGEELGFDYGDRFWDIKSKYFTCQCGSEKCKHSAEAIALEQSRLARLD
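AlphaScreen detection with an anti-monomethyl H3K9 antibody quantified product after a 2 h room-temperature reaction containing 500 nM biotinylated H3K9 peptide, 20 µM SAM and 20 nM enzyme, which had been preincubated 15 min with compound.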
Numbers stand for hits; - = inactive; ? = inconclusive; . = no result given; ! = repeats disagree; [ ] = another dose, or the depositor's remark. Hits are enriched below; roughly 12% of the tested compounds scored in any of these assays. Calls follow the shape of the dose curve; as a rule, active = well fitted curve in the direction sought with a large enough effect; inconclusive = small, poorly fitted or top-dose-only effect, or another doubt; inactive = no such curve, though single readings can be large; an effect the other way counts as inactive or inconclusive.

SMILES | BAZ2B block | Sfp inh | HP1b chromo inh | PLK1 PBD block | JMJD2A Tudor | G9a block
CCN(CC(=O)NC(C)C)C(=O)[C@H](C)NC(=O)c1ccc(Br)cc1 | - | - | - | - | - | -
Cc1ccc(C(=O)Nc2ccc(Br)cc2)cc1S(=O)(=O)NCc1ccccc1 | - | . | - | . | - | -
N#C/C(=N\Nc1cccc(C(F)(F)F)c1)C(=O)c1ccsc1 | 39.8µM | - | - | ? | 50.1µM | 39.8µM
Cc1nn(S(=O)(=O)c2ccccc2)c(C)c1S(=O)(=O)N1CCC(C)CC1 | ? | - | - | - | ? | ?
NC(=O)c1cccc(-c2coc3c(C(=O)NC4CCCCC4)cccc23)c1 | . | . | . | - | . | .
CCc1ccc(-c2nc(CCl)cs2)cc1 | - | - | - | - | - | ?
COc1ccc(CN(Cc2cccnc2)S(=O)(=O)c2ccc(-n3cnnn3)c(C)c2)cc1OC | - | - | - | - | - | 15.8µM
COc1ccccc1NNC(=O)c1cc(C(C)(C)C)nn1Cc1ccccc1 | ? | - | - | - | - | 12.6µM
CC(C)Nc1ccc(Nc2ccnc3cc4ccccc4cc23)cc1 | 16µM | - | 25µM | - | 11µM | 8.9µM
O=C(O)c1cn(-c2ccc(F)cc2)c2cc(N3CCNCC3)c(F)cc2c1=O | . | - | - | - | 50µM | ?
CC1CCCCC1NC(=S)NC(=O)c1sc2ccccc2c1Cl (stereo not given) | - | 31.6µM | - | - | - | .
COCCCNC(=O)/C=C1\Sc2ccccc2N(Cc2ccccc2F)C1=O | - | - | - | - | -[11.4 µM] | -
O=C(CSc1nc2ccccc2c(=O)n1-c1ccc(F)cc1)NC1CCS(=O)(=O)C1 (stereo not given) | - | . | - | - | - | ?
COc1ccccc1-c1noc(-c2cc(OC)c(OC)c(OC)c2)n1 | - | - | ? | 8.44µM | ? | -
Cc1nc2sc3c(c2c(=O)[nH]1)CCCC3 | - | - | - | - | - | -
C/C(=C\c1ccc(C)o1)C(=O)c1c(C)cc(C)[nH]c1=O | . | 32µM | - | - | - | 50µM
O=c1cc(Cc2ccccc2)[nH]c(=S)[nH]1 | - | - | - | - | ? | ?
COCCCNC(=O)c1nn(C)c2c1CS(=O)(=O)c1ccccc1-2 | - | . | - | . | - | -
Cc1ccc(NC(=S)N(CCCN2CCCC2)Cc2cccn2Cc2ccc(Cl)cc2)cc1C | - | - | - | - | 50µM | -
COc1cc(/C=C(\C#N)C(=O)Nc2ccccc2)ccc1OCCN1CCOCC1 | - | - | - | - | - | .
CC(=O)C1(O)C(C)CC2C3CCC4CC(O)CCC4(C)C3=CCC21C (stereo not given) | - | - | - | - | - | -
COc1ccc(/C(O)=C2/C(=O)C(=O)N(CCCN(C)C)C2c2cccc(Cl)c2)cc1OC (stereo not given) | - | - | - | - | - | ?
COc1cc(Cn2c(=O)c3c(OC)c(C)cnc3n(C)c2=O)cc(OC)c1 | - | - | - | - | - | .
NS(=O)(=O)c1ccc(NC(=O)C2C3C=CC(C3)C2C(=O)O)cc1 (stereo not given) | - | - | - | - | - | -
CCN(c1ccccc1)S(=O)(=O)c1ccc(OC)c(NC(=O)Cc2ccc(F)cc2)c1 | - | . | - | - | - | -[12.7 µM]
SMILES | BAZ2B block | Sfp inh | HP1b chromo inh | PLK1 PBD block | JMJD2A Tudor | G9a block
COc1ccc2c(c1)C(=O)c1ccccc1CO2 | - | 28.2µM | - | - | - | -
Cn1nc(C(C)(C)C)c([N+](=O)[O-])c1C(=O)NCCO | - | - | - | 24µM | 50µM | -
COc1ccc(OC)c(S(=O)(=O)Nc2ccc(O)c(Sc3ncn[nH]3)c2)c1 | ? | 35µM | - | - | ? | 7.9µM
O=C(NCc1ccncc1)C12CC3CC(CC(C3)C1)C2 | - | - | - | - | - | -
O=[N+]([O-])c1cc(S(=O)(=O)N2CCCC2)ccc1N/N=C1/CCCc2ccccc21 | 3.5µM | - | ? | - | ? | 4.5µM
O=C(Nc1ccc(N2CCOCC2)c(C(=O)O)c1)c1ccc(Br)cc1 | ? | . | - | . | 70.8µM | -
O=C(CSc1nnc(-c2ccccn2)n1-c1ccc(Cl)cc1)Nc1ccc2c(c1)OCO2 | ? | - | - | - | - | 14µM
O=C(Nc1ccc(F)cc1)C(CCc1ccccc1)N1CCN(Cc2c(F)cccc2Cl)CC1 (stereo not given) | . | . | . | - | . | .
COCCn1c(=O)c(CCc2ccccc2)nc2cnc(N3CCN(C)CC3)nc21 | . | - | . | . | . | -[12.7 µM]
O=C(Nc1ccc2c(c1)C(=O)OC2)c1ccccc1Cl | - | - | - | - | - | 50µM
CCCNC(=O)c1ccc(-c2nc3ccccc3s2)s1 | 4.47µM | - | - | - | - | -
O=C1CCc2cc(S(=O)(=O)N3CCC(C(=O)NCCC4=CCCCC4)CC3)ccc2N1 | ? | - | - | 21µM | ? | -
COc1cc(Nc2nc3ccccc3nc2NS(=O)(=O)c2ccc([N+](=O)[O-])cc2)cc(OC)c1OC | 7.9µM | - | - | - | ? | .
O=C(/C=C/c1ccco1)NC(=S)Nc1ccccc1N1CCOCC1 | ? | - | - | - | ? | ?
O=C(O)c1cnn2cc(-c3[nH]ncc3[N+](=O)[O-])cnc12 | ? | - | - | - | 22µM | ?
CCNS(=O)(=O)c1ccc(CCC(=O)NCc2ccc3c(c2)OCO3)cc1 | - | - | - | - | - | .
CC(=O)c1ccc(Nc2ncnc3c2oc2ccccc23)cc1 | ? | - | - | - | ? | 79µM
Cc1ccc(NC(=S)N(CCCN2CCCC2)Cc2cccn2Cc2ccc(Cl)cc2)cc1Cl | ? | - | - | - | ? | 32µM
O=C(O)CCc1ccc(-c2ccccc2)n1CC(=O)Nc1cccc(C(F)(F)F)c1 | ? | - | - | - | - | 45µM
O=C(O)c1cc2ccc3cccc4ccc(c1)c2c34 | ? | - | - | - | - | -
O=C(COC(=O)c1cnccn1)c1ccc(Cl)cc1 | ? | - | - | - | - | -
COC(=O)c1ccc(N=NN2CCCCCC2)cc1 | - | - | - | - | - | -
COc1ccc2sc(-c3ccc(N(C)C)cc3)c(C#CC(C)(C)O)c2c1 | - | . | - | - | - | -[0.501 µM]
COc1ccc(S(=O)(=O)N(C)C[C@H]2Oc3ccc(NS(=O)(=O)c4ccc(F)cc4)cc3C(=O)N([C@H](C)CO)C[C@@H]2C)cc1 | . | . | - | - | - | .
Cn1cccc1C(=O)C(=O)Nc1ccc(Cl)cc1 | - | - | - | - | -[11.4 µM] | -[0.501 µM]
SMILES | BAZ2B block | Sfp inh | HP1b chromo inh | PLK1 PBD block | JMJD2A Tudor | G9a block
COc1ccc(C(=O)NCc2cnn(C)c2C)cc1OC1CCN(C(C)C)CC1 | - | - | - | - | - | .
O=C(NCC(=O)N1CC(O)CC1C(=O)N1CCCC1C(=O)OCc1ccccc1)OCc1ccccc1 (stereo not given) | - | - | - | - | - | -
Nc1nc(SCc2ccccc2)ns1 | - | ? | ? | ? | 79µM | 4µM
Cc1ccc(/C=C2/SC(=S)N(CCC(=O)N3CCN(C)CC3)C2=O)cc1 | - | - | - | - | - | .
CC1CN(C(=O)c2cc3cc(Cl)cc(Cl)c3oc2=O)CC(C)O1 (stereo not given) | - | - | - | 21µM | -[11.4 µM] | -
CCCN(CC1CC1)C(=O)CSc1ncnc2sccc12 | - | - | - | - | - | 39.8µM
